Experimental data reported in PubChem BioAssay (NCI).
The panel holds about 79,000 compounds, 15% with a hit somewhere; the sample as a whole holds those more often. Values without a mark were called inactive. The source made the active and inactive calls. Cut-off read from the data, not from the text of the source: active = growth inhibition above about 70%; inactive = the rest.

Assay: NCI Yeast Anticancer Drug Screen. Data for the sgs1 mgt1 strain (AID 161);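 note: 0% = growth of cultures given vehicle only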
Details: S. cerevisiae sgs1 mgt1 strain, stronger effect = higher value
Experimental: Growth inhibition of yeast strains with defined genetic alterations is measured as a screen for potential anti-cancer activity. Selected strains with alterations in DNA damage repair or cell cycle control were exposed to compounds and growth inhibition was measured relative to vehicle treated controls. The strain used in this assay is sgs1 mgt1

[1] = at 5.0 µM (retest, dose inferred, filed as 0.5)
[2] = at 50.0 µM (retest, dose inferred, filed as 5.0)

SMILES | growth inhibition [1] | growth inhibition [2] | growth inhibition (at 50.0 µM)
Cc1c(Cl)cc2[nH]c(C(F)(F)F)nc2c1Cl | 3% | 79% (active) | 71.2% (active)
Oc1c(Cl)cc(Cl)c(Cc2c(Cl)cc(Cl)c(O)c2Cl)c1Cl | 98% (active) | 99% (active) | -10.2%
COC(=O)c1cccc2c3ccccc3c3ccccc3c12 | 8% | 99% (active) | 99.2% (active)
CN(C)c1ccc(C(O)(Cc2cccnc2)c2ccc(N(C)C)cc2)cc1 | -2% | 4% | 53%
CCCCCCCCN(CCCCCCCC)CC(O)c1ccc2cc3c(nc2c1)CCCC3 (configuration not stated) | 18% | 96% (active) | 98.8% (active)
CN(C)c1ccc(C(=O)C2CCCC(C)(C)C2)cc1 (configuration not stated) | 13% | 77% (active) | 91.5% (active)
N=C(N)c1cccc(-c2ccc(-c3ccccc3)o2)c1 | 0% | 94% (active) | 57.2%
O=C(O)CNc1ccc2c(c1)Cc1cc(Br)ccc1-2 | 55% | 98% (active) | 97.9% (active)
O=S(=O)(Nc1ccccn1)c1ccc(NCc2c3ccccc3nc3cc(Cl)ccc23)cc1 | -2% | 66% | 54.5%
O=C(Cc1ccccc1)NC(C(=O)c1ccccc1)c1ccccc1 (configuration not stated) | 36% | 47% | 72.2% (active)
[N-]=[N+]=NCC(O)c1ccc2c(c1)[nH]c1ccccc12 (configuration not stated) | -5% | 41% | 27.6%
Cc1ccc(NC(=O)CC2SC(=Nc3ccc(Cl)cc3)NC2=O)cc1C (configuration not stated) | 65% | 0% | 99.3% (active)
COc1ccc2oc(-c3ccc(OC)c(OC)c3OC)cc(=O)c2c1 | -11% | 50% | 70% (active)
O=S(=O)(CCCl)Cc1ccccc1 | -61% | -37% | 14%
